# According to PubChem BioAssay (EPA / NIEHS):
# Active and inactive are the calls of the source. The calls were made as follows: active = hit-call score of the fitted dose curve at least 0.9, where 1 is the maximum; inactive = score below 0.9.
# Key:
# [1] = APR_HepG2_p53Act_72hr: Apredica 72-hour HepG2 Assay for p53 Activation (AID 2282923); conditions: high-content imaging, actives raise or lower the signal;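 also: average cellular p53 protein immunofluorescence intensity in HepG2 cells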
# In short: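 After 72 h with compound (ten points, 0.39 to 200 uM, final DMSO 0.5% v/v), fixed HepG2 cells were labelled with sheep anti-p53 and Hoechst 33342 and imaged; gain or loss versus DMSO scored.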
# [2] = ATG_CRE_CIS: Attagene CIS-FACTORIAL HepG2 Assay for human cAMP Responsive Element (CRE) binding protein 3 (AID 2282926); conditions: HepG2 CRE cis-reporter, Attagene multiplexed mRNA; actives raise or lower the signal
# In short: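 Readout: fluorescently labelled reporter transcripts resolved by capillary electrophoresis after RT-PCR, taken 24 h post-dosing in transfected HepG2. Endogenous transcription factor activity drives each cis-element reporter; gain or loss of signal fitted relative to DMSO control.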
# [3] = biological target: CCAAT/enhancer-binding protein beta (Homo sapiens) (UniProt P17676); experiment: ATG_C_EBP_CIS: Attagene CIS-FACTORIAL HepG2 Assay for human CCAAT/Enhancer Binding Protein (C/EBP) beta (AID 2282927); conditions: HepG2 Attagene cis-factorial transcription factor reporter; actives raise or lower the signal
# Sequence of CCAAT/enhancer-binding protein beta (Homo sapiens) (P17676 whole entry, looked up): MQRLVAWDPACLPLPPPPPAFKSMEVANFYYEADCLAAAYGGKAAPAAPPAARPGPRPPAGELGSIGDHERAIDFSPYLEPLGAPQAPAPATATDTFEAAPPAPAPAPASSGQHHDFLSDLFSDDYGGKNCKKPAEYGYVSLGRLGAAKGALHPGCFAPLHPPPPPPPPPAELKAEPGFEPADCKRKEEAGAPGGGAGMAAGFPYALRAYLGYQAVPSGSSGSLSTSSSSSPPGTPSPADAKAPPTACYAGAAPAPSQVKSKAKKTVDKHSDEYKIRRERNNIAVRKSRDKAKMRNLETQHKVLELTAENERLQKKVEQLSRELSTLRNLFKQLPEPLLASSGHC
# In short: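 Transiently transfected HepG2 (MRTU library, endogenous TF-driven promoters); 24 h dosing; total RNA → oligo(dT) RT → PCR → 6-FAM primer extension → HpaI digest → CE; fit bidirectionally vs DMSO.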
smiles,measurement,setting,value
Oc1c(Cl)cc(Cl)cc1Cl,outcome,[1],inactive
Nc1c(Oc2ccccc2)cc(O)c2c1C(=O)c1ccccc1C2=O,outcome,[2],inactive
same,outcome,[3],inactive
ClCc1ccccc1CCl,AC50,[2],9.56 µM (active)
same,outcome,[3],inactive
CC(C)(C)c1cc([N+](=O)[O-])cc(C(C)(C)C)c1O,outcome,[2],inactive
same,outcome,[3],inactive
CN(C)CCN(C)C,outcome,[2],inactive
same,outcome,[3],inactive
CC1CC(=O)O1 (centres undefined),outcome,[2],inactive
same,outcome,[3],inactive
[F][Sn]([c]1ccccc1)([c]1ccccc1)[c]1ccccc1,AC50,[2],0.321 µM (active)
same,AC50,[3],2.15 µM (active)
CN(N=O)C(N)=O,outcome,[2],inactive
same,outcome,[3],inactive
CCOP(=S)(OCC)O/N=C(\C#N)c1ccccc1,outcome,[2],inactive
same,outcome,[3],inactive
O=C(Cc1ccccc1)OCCc1ccccc1,outcome,[2],inactive
same,outcome,[3],inactive
CC(C)CP(=S)(S)CC(C)C,outcome,[2],inactive
same,outcome,[3],inactive
BrCCCCBr,outcome,[2],inactive
same,outcome,[3],inactive
CCCCN(CCCC)C(=S)[S-].CCCCN(CCCC)C(=S)[S-].[Ni+2],outcome,[2],inactive
same,outcome,[3],inactive
Cc1c([N+](=O)[O-])c(C)c([N+](=O)[O-])c(C(C)(C)C)c1[N+](=O)[O-],outcome,[2],inactive
same,outcome,[3],inactive
NC(=O)CCl,outcome,[2],inactive
same,outcome,[3],inactive
O=C/C(Cl)=C(/Cl)C(=O)O,outcome,[2],inactive
same,outcome,[3],inactive
C=C(C)[C@@H]1CC=C(C=O)CC1,outcome,[2],inactive
same,outcome,[3],inactive
c1ccc2c(c1)Oc1ccccc1O2,outcome,[2],inactive
same,outcome,[3],inactive
ClCCN1CCOCC1,outcome,[2],inactive
same,outcome,[3],inactive
C#CCO,outcome,[2],inactive
same,outcome,[3],inactive
O=C(Cl)OCCOCCOC(=O)Cl,outcome,[2],inactive
same,outcome,[3],inactive
O=[N+]([O-])c1ccc(Nc2ccccc2)cc1,outcome,[2],inactive
same,outcome,[3],inactive
CC(C)(C)c1ccc(CCOc2ncnc3ccccc23)cc1,outcome,[2],inactive
same,outcome,[3],inactive
CC(c1ccccc1)(c1ccc(O)cc1)c1ccc(O)cc1,outcome,[2],inactive
same,outcome,[3],inactive
Cc1cc(C(F)(C(F)(F)F)C(F)(F)F)ccc1NC(=O)c1cccc(I)c1C(=O)NC(C)(C)CS(C)(=O)=O,outcome,[2],inactive
same,outcome,[3],inactive
CC(C)=CC1C(C(=O)OCc2cccc(Oc3ccccc3)c2)C1(C)C (centres undefined),outcome,[2],inactive
same,outcome,[3],inactive
CC(C)CC(C)(c1ccc(O)cc1)c1ccc(O)cc1,outcome,[2],inactive
same,outcome,[3],inactive
CC(O)(CS(=O)(=O)c1ccc(F)cc1)C(=O)Nc1ccc(C#N)c(C(F)(F)F)c1 (centres undefined),outcome,[2],inactive
same,outcome,[3],inactive
O=CCCl,AC50,[2],24.7 µM (active)
same,AC50,[3],25 µM (active)
OC(Cc1ccccc1Cl)(Cn1cncn1)C1(Cl)CC1 (centres undefined),outcome,[2],inactive
same,outcome,[3],inactive
CN(C1CCCCC1)C1CCCCC1,outcome,[2],inactive
same,outcome,[3],inactive
CN(C)[C@@H]1C(=O)C(C(N)=O)=C(O)[C@@]2(O)C(=O)C3=C(O)c4c(O)ccc(Cl)c4[C@@](C)(O)[C@H]3C[C@@H]12,outcome,[2],inactive
same,outcome,[3],inactive
O=S1(=O)OC(c2cc(Br)c(O)c(Br)c2)(c2cc(Br)c(O)c(Br)c2)c2ccccc21,outcome,[2],inactive
same,outcome,[3],inactive
CC(C)(C1CCC(O)CC1)C1CCC(O)CC1 (centres undefined),outcome,[2],inactive
same,outcome,[3],inactive
CNC(=O)O/N=C/C(C)(C)S(C)(=O)=O,outcome,[2],inactive
same,outcome,[3],inactive
OC(c1ccc(Cl)cc1)(c1ccc(Cl)cc1)c1cccnc1,outcome,[2],inactive
same,AC50,[3],11.1 µM (active)
C[N+](C)(C)Cc1ccccc1,outcome,[2],inactive
same,outcome,[3],inactive
O=C(NC(=O)c1c(F)cccc1F)Nc1cc(Cl)c(OC(F)(F)C(F)C(F)(F)F)cc1Cl (centres undefined),outcome,[2],inactive
same,outcome,[3],inactive
OC[P+](CO)(CO)CO,outcome,[2],inactive
same,outcome,[3],inactive
O=NN1CCOCC1,outcome,[2],inactive
same,outcome,[3],inactive
CCCCCCCCCCCCOS(=O)(=O)O,outcome,[2],inactive
same,outcome,[3],inactive
CC1(C)[C@H](C(=O)O[C@H](C#N)c2cccc(Oc3ccccc3)c2)[C@@H]1/C=C(\Cl)C(F)(F)F,outcome,[2],inactive
same,outcome,[3],inactive
CCOP(=O)(OCC)OC(=CCl)c1ccc(Cl)cc1Cl,outcome,[2],inactive
same,outcome,[3],inactive
Oc1c(Br)cc(Br)cc1Br,outcome,[2],inactive
same,outcome,[3],inactive
O=c1[nH]c2ccccc2n1C1CCN(CCCC(c2ccc(F)cc2)c2ccc(F)cc2)CC1,outcome,[2],inactive
same,AC50,[3],5.75 µM (active)
Nc1cccnc1,outcome,[2],inactive
same,outcome,[3],inactive
CC(C)[N+](=O)[O-],outcome,[2],inactive
same,outcome,[3],inactive
C=CC(Cl)CCl (centres undefined),outcome,[2],inactive
same,outcome,[3],inactive
CCCCCCCCCCBr,outcome,[2],inactive
same,outcome,[3],inactive
CN(C)c1ccc(N=O)cc1,outcome,[2],inactive
same,outcome,[3],inactive
C=CCOC(F)(C(F)(F)F)C(F)(F)F,outcome,[2],inactive
same,outcome,[3],inactive
CC[N+](CC)(CC)CC,outcome,[2],inactive
same,outcome,[3],inactive
CCCSP(=S)(OCC)Oc1ccc(SC)cc1 (centres undefined),outcome,[2],inactive
same,outcome,[3],inactive
O=[N+]([O-])c1ccccc1O,outcome,[2],inactive
same,outcome,[3],inactive
CCOc1ccc(N)cc1,outcome,[2],inactive
same,outcome,[3],inactive
ClCCCCl,outcome,[2],inactive
same,outcome,[3],inactive
Cc1cc(C(C)(C)c2ccc(O)c(C)c2)ccc1O,AC50,[2],21.8 µM (active)
same,outcome,[3],inactive
CCOC(=O)C(SP(=S)(OC)OC)c1ccccc1 (centres undefined),outcome,[2],inactive
same,outcome,[3],inactive
O=C(NC(=O)c1c(F)cccc1F)Nc1cc(Cl)c(Oc2ncc(C(F)(F)F)cc2Cl)c(Cl)c1,outcome,[2],inactive
same,outcome,[3],inactive
CCCCCCCCBr,outcome,[2],inactive
same,outcome,[3],inactive
Brc1c(Br)c(Br)c(Oc2c(Br)c(Br)c(Br)c(Br)c2Br)c(Br)c1Br,outcome,[2],inactive
same,outcome,[3],inactive
O=S(=O)(Oc1ccc(Cl)cc1)c1ccc(Cl)cc1,outcome,[2],inactive
same,outcome,[3],inactive
CC(C)C(C)(N)C#N (centres undefined),outcome,[2],inactive
same,outcome,[3],inactive
Cc1cc(Cl)ccc1O,outcome,[2],inactive
same,outcome,[3],inactive
CC(=Cc1ccccc1)[N+](=O)[O-],outcome,[2],inactive
same,outcome,[3],inactive
C=CCc1ccccc1O,outcome,[2],inactive
same,outcome,[3],inactive
[Cl][Sn]([c]1ccccc1)([c]1ccccc1)[c]1ccccc1,AC50,[2],0.367 µM (active)
same,outcome,[3],inactive
Clc1ccc(C(Cl)(Cl)Cl)cn1,outcome,[2],inactive
same,outcome,[3],inactive
O=C(O)COc1ccc(Cl)cc1,outcome,[2],inactive
same,outcome,[3],inactive
CC(C)(COCC1CO1)COCC1CO1 (centres undefined),outcome,[2],inactive
same,outcome,[3],inactive
C=CC(=O)NC(C)(C)CC(C)=O,outcome,[2],inactive
same,outcome,[3],inactive
C=C(C)C(=O)OCCCCOC(=O)C(=C)C,outcome,[2],inactive
same,outcome,[3],inactive
N#Cc1ccc(Cl)cc1,outcome,[2],inactive
same,outcome,[3],inactive
CC(C)(C#N)N=NC(C)(C)C#N,outcome,[2],inactive
same,outcome,[3],inactive
C=CC(F)(C(F)(F)F)C(F)(F)C(F)(F)F (centres undefined),outcome,[2],inactive
same,outcome,[3],inactive
CS(=O)(=O)c1ccc(C(=O)C2C(=O)CCCC2=O)c(Cl)c1COCC(F)(F)F,outcome,[2],inactive
same,outcome,[3],inactive
Cc1cc(Cl)ccc1N,outcome,[2],inactive
same,outcome,[3],inactive
Cc1cc(SCc2sc(-c3ccc(C(F)(F)F)c(F)c3)nc2C)ccc1OCC(=O)O,outcome,[2],inactive
same,outcome,[3],inactive
c1cc[c]([Sb]([c]2ccccc2)[c]2ccccc2)cc1,outcome,[2],inactive
same,outcome,[3],inactive
CCOCn1c(-c2ccc(Cl)cc2)c(C#N)c(Br)c1C(F)(F)F,AC50,[2],1.2 µM (active)
same,outcome,[3],inactive
O=[N+]([O-])c1ccc(Cl)c([N+](=O)[O-])c1,outcome,[2],inactive
same,outcome,[3],inactive
COCCl,outcome,[2],inactive
same,outcome,[3],inactive
BrCC(Br)c1ccccc1 (centres undefined),outcome,[2],inactive
same,outcome,[3],inactive
C[CH2][Hg][S]c1ccccc1C(=O)O,AC50,[2],2.94 µM (active)
same,AC50,[3],2.23 µM (active)
CC(C)N(C(=O)CCl)c1ccccc1,outcome,[2],inactive
same,outcome,[3],inactive
Cc1cccc(N=Nc2ccc(N(C)C)cc2)c1,outcome,[2],inactive
same,outcome,[3],inactive
CCCCCCCCCCCCN(C)C,outcome,[2],inactive
same,outcome,[3],inactive
Nc1ccc(-c2ccccc2)cc1,outcome,[2],inactive
same,outcome,[3],inactive
O=NN1CCCCCCC1,outcome,[2],inactive
same,outcome,[3],inactive
Nc1nc(=S)[nH][nH]1,outcome,[2],inactive
same,outcome,[3],inactive
N#CCCC(Br)(C#N)CBr (centres undefined),AC50,[2],53.5 µM (active)
same,outcome,[3],inactive
CCN(N=O)C(N)=O,outcome,[2],inactive
same,outcome,[3],inactive
CCOC(=O)Cc1ccccc1,outcome,[2],inactive
same,outcome,[3],inactive
C=CC(=O)[O][Sn]([CH2]CCC)([CH2]CCC)[CH2]CCC,AC50,[2],0.412 µM (active)
same,outcome,[3],inactive
CCOC(=O)CC(=O)CCl,AC50,[2],176 µM (active)
same,AC50,[3],183 µM (active)
CCCSP(=S)(OCC)Oc1ccc(Cl)cc1Cl (centres undefined),outcome,[2],inactive
same,outcome,[3],inactive
CC(=O)CN(CC(C)=O)N=O,outcome,[2],inactive
same,outcome,[3],inactive
N#Cc1ccccc1Cl,outcome,[2],inactive
same,outcome,[3],inactive
CCNc1nc(NCC)nc(SC)n1,outcome,[2],inactive
same,outcome,[3],inactive
Nc1nc(N)nc(Cl)n1,outcome,[2],inactive
same,outcome,[3],inactive
CC(c1ccc(O)cc1)c1ccc(O)cc1,outcome,[2],inactive
same,outcome,[3],inactive
N#Cc1ccncc1,outcome,[2],inactive
same,outcome,[3],inactive
O=C=Nc1ccc(Cl)cc1,outcome,[2],inactive
same,outcome,[3],inactive
CCCCN(CCCC)C(=S)S,outcome,[2],inactive
same,outcome,[3],inactive
CCC[N+](CCC)(CCC)CCC,outcome,[2],inactive
same,outcome,[3],inactive
CC(C)(c1ccc(O)c(-c2ccccc2)c1)c1ccc(O)c(-c2ccccc2)c1,outcome,[2],inactive
same,outcome,[3],inactive
CCOP(=S)(OCC)SCS(=O)(=O)C(C)(C)C,outcome,[2],inactive
same,outcome,[3],inactive
CCC[CH2][Sn]([Cl])([Cl])[CH2]CCC,AC50,[2],0.947 µM (active)
same,AC50,[3],0.33 µM (active)
OCC(c1ccc(Cl)cc1)c1ccc(Cl)cc1,outcome,[2],inactive
same,outcome,[3],inactive
CNC(=O)CSP(=O)(OC)OC,outcome,[2],inactive
same,outcome,[3],inactive
C1CN2CCN1CC2,outcome,[2],inactive
same,outcome,[3],inactive
OCCCCO,outcome,[2],inactive
same,outcome,[3],inactive
Nc1ccc(Br)cc1,outcome,[2],inactive
same,outcome,[3],inactive
NC(=O)c1ccc(N)nc1,outcome,[2],inactive
same,outcome,[3],inactive
C=CCCl,outcome,[2],inactive
same,outcome,[3],inactive
OC[C@@H](O)[C@H]1O[C@@H]2O[C@H](C(Cl)(Cl)Cl)O[C@@H]2[C@H]1O,outcome,[2],inactive
same,outcome,[3],inactive
Cc1cc(-c2cc(C)c(N)c(C)c2)cc(C)c1N,outcome,[2],inactive
same,outcome,[3],inactive
C=CC(=O)OCC(COC(=O)C=C)(COC(=O)C=C)COC(=O)C=C,outcome,[2],inactive
same,outcome,[3],inactive
CCOC(=O)CCN(SN(C)C(=O)Oc1cccc2c1OC(C)(C)C2)C(C)C,outcome,[2],inactive
same,outcome,[3],inactive
Cc1ccccc1OP(=O)(Oc1ccccc1C)Oc1ccccc1C,outcome,[2],inactive
same,outcome,[3],inactive
